Targets include RELARELA (p65 homodimer) (Homo sapiens, UniProt Q04206 1-307); p50p50 homodimer (Homo sapiens, UniProt P19838 7-356); RELB subunit;p50 subunit (Homo sapiens;Homo sapiens, UniProt Q01201;P19838 120-401;7-356).
What all share (experiment): protein binding microarray; high values mean tight binding
Holding throughout (details): dsDNA, one strand shown

The next assay addresses T1, p52p52 homodimer (Homo sapiens, UniProt Q00653 4-332).
T1 sequence: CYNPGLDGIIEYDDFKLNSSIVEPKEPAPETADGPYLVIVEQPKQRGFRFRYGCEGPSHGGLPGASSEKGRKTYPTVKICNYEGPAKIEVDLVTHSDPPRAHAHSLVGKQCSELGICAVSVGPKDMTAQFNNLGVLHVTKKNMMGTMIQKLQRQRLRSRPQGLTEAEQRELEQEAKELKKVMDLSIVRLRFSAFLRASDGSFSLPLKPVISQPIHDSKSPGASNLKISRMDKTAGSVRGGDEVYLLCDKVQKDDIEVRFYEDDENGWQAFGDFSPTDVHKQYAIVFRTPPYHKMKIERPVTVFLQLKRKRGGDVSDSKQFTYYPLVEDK

Assay [1] concerns the target RELA (p65) subunit of heterodimer;p50 subunit (Homo sapiens;Homo sapiens, UniProt Q04206;P19838 1-307;7-356).
In assay [2] the target is RELA (p65) subunit of heterodimer;p52 subunit (Homo sapiens;Homo sapiens, UniProt Q04206;Q00653 1-307;4-332).
The target of the next assay is T2, RELB subunit;p52 subunit (Homo sapiens;Homo sapiens, UniProt Q01201;Q00653 120-401;4-332).
T2 sequence 1: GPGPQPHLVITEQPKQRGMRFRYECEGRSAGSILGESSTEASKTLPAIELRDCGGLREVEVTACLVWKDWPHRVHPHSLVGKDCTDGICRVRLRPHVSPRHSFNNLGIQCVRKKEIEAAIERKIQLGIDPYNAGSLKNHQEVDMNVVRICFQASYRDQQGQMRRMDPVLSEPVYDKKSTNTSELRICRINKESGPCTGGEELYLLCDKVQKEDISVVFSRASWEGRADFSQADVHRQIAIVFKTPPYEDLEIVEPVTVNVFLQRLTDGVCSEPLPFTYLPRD
T2 sequence 2: T1 sequence

Assay [3] concerns the target C-Rel subunit;p50 subunit (Homo sapiens;Homo sapiens, UniProt Q04864;P19838 1-285;7-356).
Assay [4] addresses T3, C-Rel subunit;p52 subunit (Homo sapiens;Homo sapiens, UniProt Q04864;Q00653 1-285;4-332).
T3 sequence 1: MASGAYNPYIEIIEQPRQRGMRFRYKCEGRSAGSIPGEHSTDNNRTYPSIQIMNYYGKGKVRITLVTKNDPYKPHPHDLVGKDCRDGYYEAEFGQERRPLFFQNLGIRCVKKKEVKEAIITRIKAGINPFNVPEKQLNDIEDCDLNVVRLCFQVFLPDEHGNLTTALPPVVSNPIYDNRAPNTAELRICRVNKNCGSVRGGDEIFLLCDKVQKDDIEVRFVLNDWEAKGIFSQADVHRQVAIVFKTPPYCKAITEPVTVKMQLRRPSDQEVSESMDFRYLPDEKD
T3 sequence 2: T1 sequence

Sequence of p50p50 homodimer (P19838 7-356): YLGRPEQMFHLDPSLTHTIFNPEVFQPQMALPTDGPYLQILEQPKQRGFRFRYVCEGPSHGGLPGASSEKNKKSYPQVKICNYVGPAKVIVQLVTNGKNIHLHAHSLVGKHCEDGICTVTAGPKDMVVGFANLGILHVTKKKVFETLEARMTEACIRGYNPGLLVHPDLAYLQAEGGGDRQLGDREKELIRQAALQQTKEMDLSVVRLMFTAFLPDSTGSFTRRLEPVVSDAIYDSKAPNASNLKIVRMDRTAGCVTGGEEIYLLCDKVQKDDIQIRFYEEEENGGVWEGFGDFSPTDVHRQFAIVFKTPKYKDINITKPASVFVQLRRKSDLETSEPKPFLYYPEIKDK
Sequence of RELA (p65) subunit of heterodimer;p50 subunit (Q04206 1-307, chain 1 of 2): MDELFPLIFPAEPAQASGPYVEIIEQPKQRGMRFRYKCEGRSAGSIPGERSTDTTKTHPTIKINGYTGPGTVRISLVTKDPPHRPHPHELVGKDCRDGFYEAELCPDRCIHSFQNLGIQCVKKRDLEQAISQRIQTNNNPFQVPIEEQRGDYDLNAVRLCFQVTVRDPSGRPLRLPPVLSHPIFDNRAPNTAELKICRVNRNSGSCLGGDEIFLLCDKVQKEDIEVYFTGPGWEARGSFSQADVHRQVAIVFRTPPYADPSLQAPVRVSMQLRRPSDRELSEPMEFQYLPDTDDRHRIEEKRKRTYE
Sequence of RELA (p65) subunit of heterodimer;p50 subunit (P19838 7-356, chain 2 of 2): as the sequence (P19838 7-356) above
Sequence of RELARELA (p65 homodimer) (Q04206 1-307): as the sequence (Q04206 1-307, chain 1 of 2) above

For CAGAAGGCCCC, the binding signal with RELARELA (p65 homodimer) was -0.908 z-score; in the assay with p50p50 homodimer it was -0.224 z-score; with p52p52 homodimer, -0.259 z-score; in assay [1] it was -0.114 z-score; in [2], -0.223 z-score; with RELB subunit;p50 subunit, -0.248 z-score. Further, the binding signal with RELB subunit;p52 subunit is -0.262 z-score; in assay [3], -0.241 z-score; in assay [4] it was -0.183 z-score.

Take CAAAATGCCCT: the binding signal in the assay with RELARELA (p65 homodimer) was 0.196 z-score; with p50p50 homodimer, -0.106 z-score; in the assay with p52p52 homodimer it was -0.35 z-score; in assay [1], -0.0537 z-score; in assay [2], -0.15 z-score; with RELB subunit;p50 subunit, -0.464 z-score. The binding signal is -0.38 z-score with RELB subunit;p52 subunit, -0.13 z-score in assay [3] and -0.0299 z-score in [4].

In the case of GAATTATTCCC, the binding signal amounted to 1.89 z-score in the assay with RELARELA (p65 homodimer); 0.532 z-score with p50p50 homodimer; 0.423 z-score with p52p52 homodimer; 0.97 z-score in [1]; 0.744 z-score in assay [2]; 0.44 z-score in the assay with RELB subunit;p50 subunit. Further, the binding signal with RELB subunit;p52 subunit stood at 0.413 z-score; in [3] it was 1.16 z-score; in assay [4], 0.686 z-score.

CAGGGCTCCCT: the binding signal with RELARELA (p65 homodimer) is -0.815 z-score; with p50p50 homodimer, -0.631 z-score; with p52p52 homodimer it was -0.475 z-score; in [1], -0.698 z-score; in assay [2], -0.717 z-score; with RELB subunit;p50 subunit it was -0.43 z-score. In addition, the binding signal with RELB subunit;p52 subunit was -0.477 z-score; in assay [3], -0.901 z-score; in [4], -0.708 z-score.

In the case of GGAGAGCTCCT, the binding signal in the assay with RELARELA (p65 homodimer) was -0.469 z-score; with p50p50 homodimer it was -1.71 z-score; with p52p52 homodimer, -0.711 z-score; in assay [1], -1.01 z-score; in [2], -1.01 z-score; with RELB subunit;p50 subunit it was -1.17 z-score. Further, the binding signal with RELB subunit;p52 subunit was -1.06 z-score; in [3], -1.65 z-score; in assay [4], -1.07 z-score.

In the case of CGATAGCCCCC, the binding signal was -0.556 z-score with RELARELA (p65 homodimer); 0.93 z-score in the assay with p50p50 homodimer; 0.275 z-score in the assay with p52p52 homodimer; 0.352 z-score in [1]; 0.57 z-score in assay [2]; 0.492 z-score in the assay with RELB subunit;p50 subunit. Besides, the binding signal with RELB subunit;p52 subunit turned out to be 0.523 z-score; in assay [3] it was 0.288 z-score; in assay [4], 0.258 z-score.

In the case of AAGTTCACCCC, the binding signal with RELARELA (p65 homodimer) is -0.0981 z-score; with p50p50 homodimer, 0.184 z-score; with p52p52 homodimer, 0.0438 z-score; in [1] it was -0.0301 z-score; in [2], -0.0961 z-score; with RELB subunit;p50 subunit, 0.292 z-score. In addition, the binding signal is 0.317 z-score with RELB subunit;p52 subunit, 0.451 z-score in assay [3] and 0.174 z-score in assay [4].

CAAATGGTCCT: the binding signal in the assay with RELARELA (p65 homodimer) is -0.0232 z-score; with p50p50 homodimer, -1.33 z-score; with p52p52 homodimer, -0.481 z-score; in assay [1], -1.22 z-score; in assay [2], -0.808 z-score; with RELB subunit;p50 subunit it was -0.726 z-score. Besides, the binding signal with RELB subunit;p52 subunit was -0.534 z-score; in assay [3], -1.3 z-score; in assay [4], -0.727 z-score.

In the case of AGATATCTCCT, the binding signal in the assay with RELARELA (p65 homodimer) was -0.509 z-score; in the assay with p50p50 homodimer, -1.24 z-score; with p52p52 homodimer, -0.623 z-score; in [1] it was -0.927 z-score; in assay [2], -1.03 z-score; with RELB subunit;p50 subunit, -1.19 z-score. Besides, the binding signal with RELB subunit;p52 subunit was -1.06 z-score; in assay [3] it was -1.37 z-score; in assay [4], -0.83 z-score.

Take GAGAGACTCCT: the binding signal was -0.455 z-score with RELARELA (p65 homodimer); -2.14 z-score with p50p50 homodimer; -0.793 z-score with p52p52 homodimer; -1.01 z-score in assay [1]; -1.21 z-score in assay [2]; -1.19 z-score with RELB subunit;p50 subunit. For the same sequence, the binding signal was -1.24 z-score with RELB subunit;p52 subunit, -1.58 z-score in [3] and -1.02 z-score in [4].

With AGGGATCTCCC, the binding signal was determined as 1.05 z-score in the assay with RELARELA (p65 homodimer); 0.595 z-score with p50p50 homodimer; 2.05 z-score in the assay with p52p52 homodimer; 1.2 z-score in [1]; 1.32 z-score in assay [2]; 1.27 z-score with RELB subunit;p50 subunit. The binding signal with RELB subunit;p52 subunit is 1.12 z-score; in assay [3], 0.678 z-score; in assay [4], 1.36 z-score.

On to CAATGACTCCT, for which the binding signal is -0.344 z-score with RELARELA (p65 homodimer); -1.02 z-score in the assay with p50p50 homodimer; -0.692 z-score in the assay with p52p52 homodimer; -1.08 z-score in assay [1]; -1.05 z-score in assay [2]; -1.12 z-score with RELB subunit;p50 subunit. The results for the binding signal (in the assay with RELB subunit;p52 subunit; in assay [3]; in assay [4]) were -0.995 z-score, -1.33 z-score and -1.13 z-score, respectively.

As to GAAAAGGCCCC, the binding signal with RELARELA (p65 homodimer) is -0.413 z-score; with p50p50 homodimer it was 0.523 z-score; in the assay with p52p52 homodimer it was 0.108 z-score; in [1], 0.289 z-score; in [2], 0.416 z-score; with RELB subunit;p50 subunit it was 0.151 z-score. The binding signal with RELB subunit;p52 subunit is 0.246 z-score; in assay [3], -0.101 z-score; in assay [4] it was 0.313 z-score.

In the case of CGGTTGCTCCT, the binding signal with RELARELA (p65 homodimer) was -0.357 z-score; with p50p50 homodimer, -1.5 z-score; with p52p52 homodimer, -0.686 z-score; in [1] it was -0.927 z-score; in assay [2], -0.989 z-score; with RELB subunit;p50 subunit, -1.09 z-score. For the same sequence, the binding signal was -0.904 z-score with RELB subunit;p52 subunit, -1.44 z-score in assay [3] and -1 z-score in assay [4].

Regarding CAAAGGCCCCC, the binding signal with RELARELA (p65 homodimer) was -1.53 z-score; in the assay with p50p50 homodimer, 0.336 z-score; in the assay with p52p52 homodimer, 0.0392 z-score; in [1], 0.041 z-score; in assay [2], 0.0834 z-score; with RELB subunit;p50 subunit, 0.123 z-score. Moreover, the results for the binding signal (with RELB subunit;p52 subunit; in assay [3]; in [4]) were 0.14 z-score, -0.0908 z-score and 0.0137 z-score, respectively.
